This is an account of results in publication PMC7862700, “An all-to-all approach to the identification of sequence-specific readers for epigenetic DNA modifications on cytosine”.

Holding throughout (assay): DAPPL (digital affinity profiling via proximity ligation, sequencing); 10 mM Tris-HCl pH 7.5, 50 mM NaCl, 1 mM DTT, 4% glycerol, room temperature, 30 min; GST-TFs on glutathione beads, 16-mer random dsDNA library, 0.1% formaldehyde crosslink after washing; high values mean tight binding
In one assay the target is T1, FEV (Homo sapiens, UniProt Q99581 1-238).
T1 sequence: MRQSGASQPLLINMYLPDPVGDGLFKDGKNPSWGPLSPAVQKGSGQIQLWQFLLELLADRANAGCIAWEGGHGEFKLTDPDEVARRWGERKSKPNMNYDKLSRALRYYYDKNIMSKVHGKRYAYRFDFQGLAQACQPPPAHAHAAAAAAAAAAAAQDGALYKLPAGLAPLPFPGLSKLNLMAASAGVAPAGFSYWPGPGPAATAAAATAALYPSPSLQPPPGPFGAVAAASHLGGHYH
As to conditions: protein: recombinant; tags: N-terminal GST; dsDNA, one strand shown. In short, it runs like this: (§1)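 Pools were built from human transcription factors expressed in yeast as GST fusions, captured on glutathione beads and DNA-barcoded, along with a tag-only sample. Incubation with 200 nmole of a 16-mer random double-stranded DNA library lasted 30 min at room temperature in Tris/NaCl/DTT/glycerol buffer, and was followed by washing, 0.1% formaldehyde crosslinking, proximity ligation, PCR amplification and Illumina NextSeq500 sequencing. Binding signal is the quotient of each hexamer's read frequency for a factor and its frequency for the tag-only sample.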

The next assay has as its target ETV5 (Homo sapiens, UniProt P41161 1-510). As to conditions: protein: recombinant; tags: N-terminal GST; dsDNA, one strand shown. The method in brief:
as §1

The next assay addresses HSF1 (Homo sapiens, UniProt Q00613 1-529). The conditions noted are these: protein: recombinant; tags: N-terminal GST; chain copies: 3; dsDNA, one strand shown. In short, it runs like this: as §1
Another assay concerns the target T2, SPIC (Homo sapiens, UniProt Q8N5J4 1-248).
T2 sequence: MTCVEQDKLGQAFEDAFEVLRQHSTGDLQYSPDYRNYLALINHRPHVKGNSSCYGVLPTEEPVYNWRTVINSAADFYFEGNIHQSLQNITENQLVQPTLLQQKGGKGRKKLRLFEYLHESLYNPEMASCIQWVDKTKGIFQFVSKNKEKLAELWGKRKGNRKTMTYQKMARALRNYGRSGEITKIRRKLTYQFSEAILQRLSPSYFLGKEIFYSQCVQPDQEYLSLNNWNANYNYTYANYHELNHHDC
As to conditions: protein: recombinant; tags: N-terminal GST; dsDNA, one strand shown. The method in brief: as §1

The next assay addresses ELF4 (Homo sapiens, UniProt Q99607 1-663). As to conditions: protein: recombinant; tags: N-terminal GST; dsDNA, one strand shown. The method in brief:
as §1

The target of the next assay is T3, ELK4 (Homo sapiens, UniProt P28324-2 1-405).
T3 sequence: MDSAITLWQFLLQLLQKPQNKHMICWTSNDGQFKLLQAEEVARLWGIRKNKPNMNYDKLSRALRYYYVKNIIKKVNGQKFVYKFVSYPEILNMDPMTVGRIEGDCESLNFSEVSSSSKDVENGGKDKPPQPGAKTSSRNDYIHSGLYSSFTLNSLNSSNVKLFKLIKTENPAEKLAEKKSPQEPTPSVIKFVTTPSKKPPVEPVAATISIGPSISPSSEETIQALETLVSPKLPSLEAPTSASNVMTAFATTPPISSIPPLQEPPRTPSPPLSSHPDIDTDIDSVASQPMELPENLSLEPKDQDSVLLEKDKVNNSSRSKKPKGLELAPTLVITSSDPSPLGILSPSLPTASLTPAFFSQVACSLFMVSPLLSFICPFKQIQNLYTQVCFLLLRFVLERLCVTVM
The conditions noted are these: protein: recombinant; tags: N-terminal GST; dsDNA, one strand shown. In short, it runs like this:
as §1

The target in the next assay is T4, ETV2 (Homo sapiens, UniProt O00321 1-342).
T4 sequence: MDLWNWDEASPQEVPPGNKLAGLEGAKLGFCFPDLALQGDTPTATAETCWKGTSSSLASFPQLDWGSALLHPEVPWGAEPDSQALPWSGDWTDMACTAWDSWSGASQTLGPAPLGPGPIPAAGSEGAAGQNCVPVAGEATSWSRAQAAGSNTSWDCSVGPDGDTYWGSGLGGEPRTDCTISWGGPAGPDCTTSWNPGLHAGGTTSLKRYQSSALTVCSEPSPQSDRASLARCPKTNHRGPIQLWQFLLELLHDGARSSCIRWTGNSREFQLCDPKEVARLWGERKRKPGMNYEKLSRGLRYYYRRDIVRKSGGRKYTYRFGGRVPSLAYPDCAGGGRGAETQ
The conditions noted are these: protein: recombinant; tags: N-terminal GST; dsDNA, one strand shown. In short, it runs like this: as §1

The target of a further assay is T5, ELF3 (Homo sapiens, UniProt P78545 1-371).
T5 sequence: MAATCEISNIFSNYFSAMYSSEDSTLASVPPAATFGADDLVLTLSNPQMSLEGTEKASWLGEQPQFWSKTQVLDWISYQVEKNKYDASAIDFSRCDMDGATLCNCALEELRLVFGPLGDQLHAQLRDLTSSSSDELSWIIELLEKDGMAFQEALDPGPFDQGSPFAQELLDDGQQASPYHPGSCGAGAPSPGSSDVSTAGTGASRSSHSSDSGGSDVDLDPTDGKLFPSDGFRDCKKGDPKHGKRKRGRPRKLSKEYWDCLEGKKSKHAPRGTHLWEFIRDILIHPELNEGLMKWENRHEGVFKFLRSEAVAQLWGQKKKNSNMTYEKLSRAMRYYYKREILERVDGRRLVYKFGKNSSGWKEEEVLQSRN
The conditions noted are these: protein: recombinant; tags: N-terminal GST; dsDNA, one strand shown. In short, it runs like this:
as §1

For a further assay, the target named is CRX (Homo sapiens, UniProt O43186 1-299). As to conditions: protein: recombinant; tags: N-terminal GST; dsDNA, one strand shown. In short, it runs like this: as §1
In a further assay the target is ETV1 (Homo sapiens, UniProt P50549 1-477). As to conditions: protein: recombinant; tags: N-terminal GST; dsDNA, one strand shown. The method in brief: as §1
Another assay has as its target T6, ERF (Homo sapiens, UniProt P50548 1-548).
T6 sequence: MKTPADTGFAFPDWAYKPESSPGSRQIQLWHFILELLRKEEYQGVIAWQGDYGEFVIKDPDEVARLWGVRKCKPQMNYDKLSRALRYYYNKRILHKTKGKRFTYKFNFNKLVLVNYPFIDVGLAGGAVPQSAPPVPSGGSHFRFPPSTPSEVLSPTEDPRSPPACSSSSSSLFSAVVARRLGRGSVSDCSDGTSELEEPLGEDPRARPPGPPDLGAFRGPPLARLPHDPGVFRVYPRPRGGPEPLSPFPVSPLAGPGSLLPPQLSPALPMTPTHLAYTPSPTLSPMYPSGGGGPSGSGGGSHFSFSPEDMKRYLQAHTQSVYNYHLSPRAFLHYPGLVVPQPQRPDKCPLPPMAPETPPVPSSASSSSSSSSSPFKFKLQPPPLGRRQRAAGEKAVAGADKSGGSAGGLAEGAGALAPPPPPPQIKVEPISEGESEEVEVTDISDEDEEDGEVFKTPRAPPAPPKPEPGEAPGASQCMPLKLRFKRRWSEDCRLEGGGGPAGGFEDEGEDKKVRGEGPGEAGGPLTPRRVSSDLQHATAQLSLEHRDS
As to conditions: protein: recombinant; tags: N-terminal GST; dsDNA, one strand shown. In short, it runs like this:
as §1

A further assay concerns the target T7, ETV3L (Homo sapiens, UniProt Q6ZN32 1-361).
T7 sequence: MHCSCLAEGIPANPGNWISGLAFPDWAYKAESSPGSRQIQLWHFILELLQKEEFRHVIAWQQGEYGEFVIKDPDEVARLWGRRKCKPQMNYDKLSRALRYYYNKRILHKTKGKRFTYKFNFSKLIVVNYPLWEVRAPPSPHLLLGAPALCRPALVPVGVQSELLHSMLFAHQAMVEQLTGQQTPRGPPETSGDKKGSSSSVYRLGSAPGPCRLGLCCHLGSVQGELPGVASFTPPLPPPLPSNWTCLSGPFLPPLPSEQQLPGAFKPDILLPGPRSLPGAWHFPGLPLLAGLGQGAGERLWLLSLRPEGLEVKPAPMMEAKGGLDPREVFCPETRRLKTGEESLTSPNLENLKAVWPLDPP
As to conditions: protein: recombinant; tags: N-terminal GST; dsDNA, one strand shown. In short, it runs like this:
as §1

The target of a further assay is T8, ETS2 (Homo sapiens, UniProt P15036 1-469).
T8 sequence: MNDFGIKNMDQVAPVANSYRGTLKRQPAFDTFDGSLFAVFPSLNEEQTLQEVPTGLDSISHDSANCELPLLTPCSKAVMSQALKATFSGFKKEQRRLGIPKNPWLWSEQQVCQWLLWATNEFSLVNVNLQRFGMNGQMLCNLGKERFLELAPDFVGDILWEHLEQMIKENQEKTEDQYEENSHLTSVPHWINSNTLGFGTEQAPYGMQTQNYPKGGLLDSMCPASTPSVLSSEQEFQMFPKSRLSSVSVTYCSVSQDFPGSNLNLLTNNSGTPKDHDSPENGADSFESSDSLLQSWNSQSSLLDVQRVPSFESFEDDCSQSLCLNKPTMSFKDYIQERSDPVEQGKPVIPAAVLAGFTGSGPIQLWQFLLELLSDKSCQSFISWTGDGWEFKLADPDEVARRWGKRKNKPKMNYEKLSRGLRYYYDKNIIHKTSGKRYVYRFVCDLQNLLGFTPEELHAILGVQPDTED
As to conditions: protein: recombinant; tags: N-terminal GST; dsDNA, one strand shown. The method in brief:
as §1

For another assay, the target named is T9, SPDEF (Homo sapiens, UniProt O95238 1-335).
T9 sequence: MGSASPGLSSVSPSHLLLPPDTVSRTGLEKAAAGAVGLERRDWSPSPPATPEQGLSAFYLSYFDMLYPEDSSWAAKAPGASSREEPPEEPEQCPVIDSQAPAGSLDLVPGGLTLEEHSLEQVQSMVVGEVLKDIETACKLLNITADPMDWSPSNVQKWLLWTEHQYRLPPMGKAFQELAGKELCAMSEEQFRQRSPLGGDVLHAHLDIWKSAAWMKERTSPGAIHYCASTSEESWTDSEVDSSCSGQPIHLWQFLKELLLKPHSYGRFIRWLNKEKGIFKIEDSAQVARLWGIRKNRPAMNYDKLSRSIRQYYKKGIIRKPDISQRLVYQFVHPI
The conditions noted are these: protein: recombinant; tags: N-terminal GST; dsDNA, one strand shown. The method in brief: as §1

In the next assay the target is T10, ETV7 (Homo sapiens, UniProt Q9Y603 1-341).
T10 sequence: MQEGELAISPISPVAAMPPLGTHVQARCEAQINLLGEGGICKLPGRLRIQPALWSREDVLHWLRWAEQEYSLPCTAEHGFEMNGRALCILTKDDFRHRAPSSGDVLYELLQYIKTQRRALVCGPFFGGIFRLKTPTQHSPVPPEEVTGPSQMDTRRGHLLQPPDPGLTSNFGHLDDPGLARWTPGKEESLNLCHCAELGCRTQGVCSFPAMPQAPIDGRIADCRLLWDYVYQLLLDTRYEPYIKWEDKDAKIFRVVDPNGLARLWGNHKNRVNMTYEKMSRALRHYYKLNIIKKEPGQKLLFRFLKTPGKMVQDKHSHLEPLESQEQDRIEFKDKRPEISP
The conditions noted are these: protein: recombinant; tags: N-terminal GST; dsDNA, one strand shown. The method in brief: as §1

In the next assay the target is T11, ELF5 (Homo sapiens, UniProt Q9UKW6-2 1-255).
T11 sequence: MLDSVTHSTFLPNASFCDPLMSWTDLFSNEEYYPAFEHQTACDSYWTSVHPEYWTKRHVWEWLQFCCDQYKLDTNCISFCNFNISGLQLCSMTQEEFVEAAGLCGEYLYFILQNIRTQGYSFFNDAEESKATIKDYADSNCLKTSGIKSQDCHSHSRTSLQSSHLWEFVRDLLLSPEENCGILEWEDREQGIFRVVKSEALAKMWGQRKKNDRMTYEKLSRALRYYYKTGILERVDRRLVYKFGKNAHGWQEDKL
As to conditions: protein: recombinant; tags: N-terminal GST; dsDNA, one strand shown. In short, it runs like this:
as §1

In a further assay the target is T12, ETV3 (Homo sapiens, UniProt P41162-2 1-143).
T12 sequence: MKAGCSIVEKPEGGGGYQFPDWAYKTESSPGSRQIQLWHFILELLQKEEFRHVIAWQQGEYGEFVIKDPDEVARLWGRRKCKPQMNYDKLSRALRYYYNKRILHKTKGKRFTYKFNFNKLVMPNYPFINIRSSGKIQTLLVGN
The conditions noted are these: protein: recombinant; tags: N-terminal GST; dsDNA, one strand shown. The method in brief: as §1

In another assay the target is ETV6 (Homo sapiens, UniProt P41212 1-452). The conditions noted are these: protein: recombinant; tags: N-terminal GST; dsDNA, one strand shown. In short, it runs like this: as §1
Chain of ETV6 (P41212 whole entry): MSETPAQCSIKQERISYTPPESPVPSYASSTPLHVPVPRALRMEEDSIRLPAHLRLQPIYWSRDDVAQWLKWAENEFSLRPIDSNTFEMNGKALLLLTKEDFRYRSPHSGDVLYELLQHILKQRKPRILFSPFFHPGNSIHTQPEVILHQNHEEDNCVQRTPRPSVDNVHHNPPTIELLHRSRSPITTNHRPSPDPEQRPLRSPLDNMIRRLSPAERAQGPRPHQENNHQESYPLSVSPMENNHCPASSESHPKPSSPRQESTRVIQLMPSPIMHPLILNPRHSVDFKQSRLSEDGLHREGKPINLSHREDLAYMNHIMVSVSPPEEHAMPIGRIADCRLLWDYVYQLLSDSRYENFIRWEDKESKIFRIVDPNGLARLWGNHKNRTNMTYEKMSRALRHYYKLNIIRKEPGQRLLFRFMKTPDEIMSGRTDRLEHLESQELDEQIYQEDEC

Chain of ETV1 (P50549 whole entry): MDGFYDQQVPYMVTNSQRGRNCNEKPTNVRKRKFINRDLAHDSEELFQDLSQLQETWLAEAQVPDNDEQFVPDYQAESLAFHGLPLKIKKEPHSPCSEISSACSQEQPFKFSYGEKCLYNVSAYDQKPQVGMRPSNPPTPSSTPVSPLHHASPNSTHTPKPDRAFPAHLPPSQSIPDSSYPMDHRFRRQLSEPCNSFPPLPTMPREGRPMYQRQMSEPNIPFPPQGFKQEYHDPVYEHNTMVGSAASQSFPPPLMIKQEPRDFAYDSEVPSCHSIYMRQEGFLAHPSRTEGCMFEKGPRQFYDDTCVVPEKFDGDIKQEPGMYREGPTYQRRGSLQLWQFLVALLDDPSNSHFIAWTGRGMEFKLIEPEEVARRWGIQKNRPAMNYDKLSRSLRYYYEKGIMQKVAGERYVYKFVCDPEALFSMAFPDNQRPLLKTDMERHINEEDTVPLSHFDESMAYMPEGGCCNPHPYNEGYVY
Chain of ELF4 (Q99607 whole entry): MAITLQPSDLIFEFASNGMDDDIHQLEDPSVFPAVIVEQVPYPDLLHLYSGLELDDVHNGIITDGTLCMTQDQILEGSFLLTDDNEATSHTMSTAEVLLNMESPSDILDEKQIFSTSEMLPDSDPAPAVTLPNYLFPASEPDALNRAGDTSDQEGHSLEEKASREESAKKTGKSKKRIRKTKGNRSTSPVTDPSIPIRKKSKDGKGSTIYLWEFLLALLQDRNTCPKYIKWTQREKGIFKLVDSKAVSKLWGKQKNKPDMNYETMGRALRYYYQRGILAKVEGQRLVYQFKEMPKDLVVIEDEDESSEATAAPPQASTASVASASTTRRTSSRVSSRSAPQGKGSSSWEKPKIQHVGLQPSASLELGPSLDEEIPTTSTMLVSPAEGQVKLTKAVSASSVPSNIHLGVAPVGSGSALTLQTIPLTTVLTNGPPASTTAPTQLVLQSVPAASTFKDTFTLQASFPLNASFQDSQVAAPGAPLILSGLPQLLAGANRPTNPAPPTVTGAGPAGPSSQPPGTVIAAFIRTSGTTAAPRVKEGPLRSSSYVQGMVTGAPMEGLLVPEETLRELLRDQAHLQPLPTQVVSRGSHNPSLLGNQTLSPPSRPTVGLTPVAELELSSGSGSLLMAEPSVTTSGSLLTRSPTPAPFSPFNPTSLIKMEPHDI
Chain of CRX (O43186 whole entry): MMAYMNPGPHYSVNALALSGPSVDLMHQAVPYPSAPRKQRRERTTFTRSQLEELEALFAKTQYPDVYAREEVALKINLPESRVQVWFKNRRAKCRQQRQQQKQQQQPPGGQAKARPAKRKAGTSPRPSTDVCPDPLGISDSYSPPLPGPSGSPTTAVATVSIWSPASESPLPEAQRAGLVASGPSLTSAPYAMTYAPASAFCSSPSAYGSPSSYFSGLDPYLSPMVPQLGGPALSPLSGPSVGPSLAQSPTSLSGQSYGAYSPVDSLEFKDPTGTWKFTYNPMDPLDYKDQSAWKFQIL
Chain of HSF1 (Q00613 whole entry): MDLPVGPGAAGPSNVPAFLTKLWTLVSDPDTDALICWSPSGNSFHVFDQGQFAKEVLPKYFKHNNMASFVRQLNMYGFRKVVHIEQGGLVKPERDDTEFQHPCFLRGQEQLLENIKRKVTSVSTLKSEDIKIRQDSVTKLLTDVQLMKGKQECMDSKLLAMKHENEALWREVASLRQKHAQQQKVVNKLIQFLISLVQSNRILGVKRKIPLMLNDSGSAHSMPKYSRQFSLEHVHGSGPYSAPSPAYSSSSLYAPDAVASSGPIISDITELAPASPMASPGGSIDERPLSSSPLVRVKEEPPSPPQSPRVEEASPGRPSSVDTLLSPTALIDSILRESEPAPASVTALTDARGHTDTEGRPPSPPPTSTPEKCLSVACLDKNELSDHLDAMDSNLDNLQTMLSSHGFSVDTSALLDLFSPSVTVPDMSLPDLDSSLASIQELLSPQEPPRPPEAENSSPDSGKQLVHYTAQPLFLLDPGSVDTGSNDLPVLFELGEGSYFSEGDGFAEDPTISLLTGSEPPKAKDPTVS
Chain of ETV5 (P41161 whole entry): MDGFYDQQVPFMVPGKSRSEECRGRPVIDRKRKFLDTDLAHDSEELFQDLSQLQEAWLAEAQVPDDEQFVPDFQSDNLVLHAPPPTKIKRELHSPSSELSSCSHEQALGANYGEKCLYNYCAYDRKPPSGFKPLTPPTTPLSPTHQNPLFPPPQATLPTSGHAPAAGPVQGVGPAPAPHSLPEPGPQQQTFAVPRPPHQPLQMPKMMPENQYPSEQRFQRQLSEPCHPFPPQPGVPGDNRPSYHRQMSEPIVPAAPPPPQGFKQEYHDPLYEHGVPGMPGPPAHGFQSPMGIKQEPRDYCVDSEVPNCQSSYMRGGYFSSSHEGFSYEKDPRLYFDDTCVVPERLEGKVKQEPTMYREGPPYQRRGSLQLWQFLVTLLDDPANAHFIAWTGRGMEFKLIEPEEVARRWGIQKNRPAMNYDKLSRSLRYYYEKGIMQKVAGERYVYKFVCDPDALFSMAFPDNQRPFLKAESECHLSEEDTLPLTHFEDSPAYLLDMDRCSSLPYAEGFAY

On to ATCCCC, for which the binding signal with FEV was 1.44 fold enrichment (6-mer frequency, TF over GST control); in the assay with ETV5, 1.37 fold enrichment (6-mer frequency, TF over GST control); in the assay with HSF1, 1.78 fold enrichment (6-mer frequency, TF over GST control); in the assay with SPIC, 1.37 fold enrichment (6-mer frequency, TF over GST control); with ELF4, 1.37 fold enrichment (6-mer frequency, TF over GST control); with ELK4 it was 1.44 fold enrichment (6-mer frequency, TF over GST control). Further, the binding signal with ETV2 is 1.39 fold enrichment (6-mer frequency, TF over GST control); with ELF3, 1.53 fold enrichment (6-mer frequency, TF over GST control); in the assay with CRX it was 2.37 fold enrichment (6-mer frequency, TF over GST control); in the assay with ETV1, 1.43 fold enrichment (6-mer frequency, TF over GST control); with ERF, 1.43 fold enrichment (6-mer frequency, TF over GST control); with ETV3L, 1.41 fold enrichment (6-mer frequency, TF over GST control). In addition, the binding signal is 1.29 fold enrichment (6-mer frequency, TF over GST control) in the assay with ETS2; 1.41 fold enrichment (6-mer frequency, TF over GST control) in the assay with SPDEF; 1.3 fold enrichment (6-mer frequency, TF over GST control) with ETV7; 1.46 fold enrichment (6-mer frequency, TF over GST control) with ELF5; 1.35 fold enrichment (6-mer frequency, TF over GST control) in the assay with ETV3; 1.29 fold enrichment (6-mer frequency, TF over GST control) in the assay with ETV6.
